The results in this text go back to the supplement of paper PMC12669032.

Unmarked numbers belong to inactive results.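 The calls were made as follows: active = AUC reduced over 20% with Padj below 0.05 in at least 2 of 3 replicates; inactive = otherwise.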

Holding throughout (test): growth AUC relative to DMSO control (median of replicates) (fraction); higher = more growth (less inhibition), active = hit call of the paper
Common to all, as to details: 20 µM; 24 h

The test system of test [1] is Coprococcus comes. The method in brief: (§1)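 Gut bacteria were grown singly in mGAM at 37 °C without oxygen, from OD600 0.05, alongside 20 µM compound in 1% DMSO, and OD600 was read each hour for 24 h. Area under the growth curve was normalised to the median of solvent-only wells per plate, or to row and column medians on the industrial chemical plate. The minimum OD was set to 0 beforehand, and the reported value is the median of three biological replicates grown on separate days.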

Test [2] has as its system Escherichia coli ED1a. The method in brief: as §1
Test [3] relates to Escherichia coli IAI1. The method in brief: as §1
In test [4] the test system is Eubacterium rectale. The essentials:
as §1

Test [5] concerns Fusobacterium nucleatum subsp. animalis. The essentials:
as §1

Test [6] relates to Lactobacillus gasseri. The method in brief: as §1
Test [7] has as its system Lactobacillus paracasei. The essentials:
as §1

In test [8] the test system is Odoribacter splanchnicus. The essentials: as §1
The test system of test [9] is Parabacteroides distasonis. The method in brief:
as §1

Test [10] concerns Parabacteroides merdae. The method in brief: as §1

Consider `O=C(O)c1cc(Oc2ccc(C(F)(F)F)cc2Cl)ccc1[N+](=O)[O-]`, for which the “growth AUC” value in test [1] was 0.967; in [2], 0.992; in test [3], 0.948; in [4] it was 1.06; in test [5] it was 0.957; in test [6], 0.95. The “growth AUC” value in [7] was 0.966; in test [8] it was 1.03; in test [9], 0.896; in test [10], 0.971.
For the compound `CCNc1nc(NC(C)C)nc(SC)n1`, the “growth AUC” value was 1.01 in test [1]; 0.974 in [2]; 0.989 in [3]; 1 in [4]; 1.13 in [5]; 0.987 in [6]. The “growth AUC” value in test [7] is 0.992; in test [8], 0.999; in test [9], 1.01; in [10], 1.04.
On to `COc1cc(OC)n2nc(S(=O)(=O)Nc3c(Cl)ccc(C)c3Cl)nc2n1`, for which the “growth AUC” value in test [1] is 1.02; in [2] it was 0.993; in [3] it was 1.02; in [4], 0.994; in test [5], 0.9; in test [6] it was 1.09. Also, the “growth AUC” value in test [7] is 0.978; in test [8] it was 1.02; in [9], 1.06; in [10] it was 0.986.
Consider `ClCC(Br)CBr` (stereo not given), for which the “growth AUC” value was 1 in test [1]; 0.985 in [2]; 0.996 in test [3]; 0.994 in test [4]; 0.995 in test [5]; 0.916 in [6]. The “growth AUC” value in [7] was 0.995; in [8] it was 1.02; in test [9] it was 1; in [10], 0.996.
For `Cc1cc(C2CC2)nc(Nc2ccccc2)n1`, the “growth AUC” value in test [1] is 1.04; in test [2], 0.984; in test [3], 0.962; in test [4], 1.05; in [5], 1.03; in test [6], 0.982. Also, the “growth AUC” value is 0.969 in test [7], 1.04 in test [8], 1.01 in test [9] and 0.894 in [10].
In the case of `Cc1cc(Cl)ccc1O[C@H](C)C(=O)O`, the “growth AUC” value in test [1] is 1.01; in [2] it was 1; in [3], 0.98; in test [4] it was 1.06; in [5], 1.08; in [6] it was 0.873. Also, the “growth AUC” value in test [7] is 0.979; in [8] it was 1.1; in [9], 0.961; in test [10], 0.956.
Take `Cc1ccccc1C(=O)Nc1cccc(OC(C)C)c1`: the “growth AUC” value is 1.02 in test [1]; 0.991 in test [2]; 1 in test [3]; 0.953 in [4]; 0.955 in [5]; 1.06 in test [6]. Also, the “growth AUC” value was 1.01 in test [7], 1.03 in test [8], 1.04 in [9] and 0.974 in test [10].
Take `Nc1cc(Cl)ccc1Cl`: the “growth AUC” value is 1 in test [1]; 1 in [2]; 1.01 in [3]; 0.989 in [4]; 1.07 in test [5]; 1.04 in test [6]. Further, the “growth AUC” value is 0.958 in test [7], 1 in test [8], 1.02 in test [9] and 1.04 in test [10].
Consider `O=P(OC(CCl)CCl)(OC(CCl)CCl)OC(CCl)CCl`, for which the “growth AUC” value in [1] is 0.89; in [2], 1.01; in test [3], 1; in test [4], 1.07; in test [5], 1.11; in test [6] it was 0.905. In addition, the “growth AUC” value in [7] is 1.03; in [8], 0.613; in test [9], 0.5 (active); in test [10] it was 0.911.
On to `COc1cc(Cl)c(OC)cc1Cl`, for which the “growth AUC” value is 1.04 in test [1]; 1.03 in test [2]; 1.01 in [3]; 0.986 in test [4]; 0.951 in [5]; 0.94 in test [6]. Besides, the “growth AUC” value in test [7] is 0.94; in [8], 1; in test [9] it was 1.02; in [10], 1.05.
`CC(COc1ccc(Oc2ccccc2)cc1)Oc1ccccn1` (stereo not given): the “growth AUC” value is 0.962 in test [1]; 0.999 in test [2]; 0.968 in test [3]; 1.04 in test [4]; 0.97 in test [5]; 0.989 in test [6]. Moreover, the “growth AUC” value was 0.939 in test [7], 1.03 in [8], 0.979 in test [9] and 0.929 in test [10].
Turning to `O=C(Nc1ccccc1-c1ccc(Cl)cc1)c1cccnc1Cl`, the “growth AUC” value is 1 in test [1]; 0.981 in test [2]; 1.01 in test [3]; 0.968 in test [4]; 0.956 in test [5]; 1.08 in test [6]. Moreover, the “growth AUC” value in test [7] was 0.972; in [8], 0.86; in test [9] it was 0.839; in [10] it was 0.998.
`CCS(=O)(=O)Cc1ccccc1OC(=O)NC`: the “growth AUC” value is 0.996 in test [1]; 1 in test [2]; 1 in test [3]; 1.07 in test [4]; 1.03 in test [5]; 0.958 in test [6]. Further, the “growth AUC” value was 1.02 in [7], 1 in test [8], 0.98 in [9] and 0.983 in [10].
